Screening results: PubChem BioAssay, several laboratories
The list is not random: actives were taken first. Their share in the collection is about 2.3%.
TPT1 inh = blocks Candida albicans tRNA 2'-phosphotransferase. recombinant caTPT1, FP RNA substrate dephosphorylation. AID 1962. actives 0.81% (n = 300,000). inhibition, % at 5 µM;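 active = inhibition above the mean of all tested compounds plus 3 SD, set per screening campaign, cut at about 24% in these data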
IDE inh = cellular human IDE inhibition | P14735 | HEK cells, FAbetaB cleavage, fluorescence polarization | inhibition, % at 5.59 µM | actives 0.41% (n = 320,000);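 active = percent inhibition above the average of all tested compounds plus 3 SD, set per screening campaign, cut at about 16% in these data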;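 note: IDE supplied by intact live HEK cells; FP after avidin binding of uncleaved biotin substrate so inhibition keeps polarization high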
Rpn11 inh = inhibitors of human proteasome Rpn11 | actives 0.59% (n = 360,000) | AID 588493 | human 26S proteasome, Ub4-pepOG fluorescence polarization; 20S core pre-blocked with epoxomicin | O00487 | inhibition, % at 20 µM;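 active = inhibition at 20 µM, scaled to each plate's controls, above about 33%, limit read from the data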
IDE act = activators of human insulin-degrading enzyme in cells; P14735; HEK cells, FAbeta-B cleavage, fluorescence polarization; 0% vehicle, 100% cell-free pure enzyme wells; activation, % at 5.96 µM; actives 0.073% (n = 340,000);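 active = activation above the mean of all tested compounds plus 3 SD, set per screening campaign, cut at about 17% in these data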
Calb FLC = affects C. albicans growth with fluconazole. growth inhibition, % (concentration not given with the values). C. albicans CaCi-2 (fluconazole-resistant clinical isolate) + fluconazole, Alamar Blue growth, 48 h. actives 0.57% (n = 300,000);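 active = growth inhibition above about 58% in most replicates, limit read from the data, passing the limit was not always enough; inconclusive = exactly half the replicates above a set limit; inactive = most replicates below a set limit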;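 note: all wells also contain fluconazole at 8 µg/ml as a sub-toxic cotreatment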
Rin1 Abl inh = blocks binding of human Rin1 to Abl | P00519+Q13671 | TR-FRET Rin1/Abl binding, biochemical | inhibition, % at 7.35 µM | actives 0.4% (n = 360,000); in the data active = inhibition above about 5%, passing the limit was not always enough
Numbers stand for hits; n = inactive; u = inconclusive; x = not tested or not shown; ! = a repeat was not active.

SMILES | TPT1 inh | IDE inh | Rpn11 inh | IDE act | Calb FLC | Rin1 Abl inh
O=C(Nc1nnc(SCc2ccc(Cl)cc2)s1)c1cnccn1 | n | n | n | n | 80 | n
CCCNC(=O)C12CCC(C)(c3nc4cc(C)c(C)cc4nc31)C2(C)C (configuration not stated) | n | n | n | n | 110.3 | n
O=S(=O)(c1ccc(Cl)cc1)N1CCN(Cc2ccc(O)c3ncccc23)CC1 | n | n | n | n | 95 | n
COCO/C=C(\NC(C)=O)c1ccccc1 | x | n | n | 31 | x | n
Cc1ccc(NC(=O)CNC(=O)c2cccc(C)c2)nc1 | n | n | n | n | n | n
O=C(O)/C=C/C(=O)c1c(-c2ccccc2)[nH]c2ccccc12 | n | n | n | n | n | n
CCN(CC)S(=O)(=O)c1ccc(NC(=O)CCNC(=O)c2ccccc2)cc1 | x | x | n | n | n | n
OCC[C@@H]1C[C@H](O)[C@@H](O)[C@@]2(OCCCc3cc(Cl)ccc32)O1 | x | x | n | x | x | n
COc1ccc2oc(C(=O)NCCc3ccccc3)c(C)c2c1 | n | n | n | n | n | n
COc1ccccc1Nc1nc(NCc2ccco2)c2ccccc2n1 | n | n | n | x | n | n
Cc1ccc(-c2nc3c(Cl)cc(Cl)cc3c(=O)n2O)cc1 | n | n | n | n | 95.7 | n
CC(C)C(=O)Nc1sc2c(c1C(N)=O)CCN(Cc1ccccc1)C2 | n | n | n | n | n | n
C/C(=N\Nc1ccc(Cl)cc1)c1c(O)cc(C)oc1=O | n | n | n | x | 124.7 | n
CC1NC(=O)NC1CCCCCC(=O)NCCc1ccccc1 (configuration not stated) | n | n | n | n | u | 83
CC(C)OC(=O)C(=O)NNc1ccccc1 | n | n | n | n | 129.5 | n
COc1ccc(CCNC(=O)COC(=O)C2CC2C)cc1OC (configuration not stated) | x | n | n | 22 | x | n
COc1ccc(OCCNc2cc(N3CCOCC3)ccc2[N+](=O)[O-])cc1 | n | n | n | 20.4 | n | n
C=CCn1c(SCCOc2ccccc2)nnc1C(C)NC(=O)c1ccccc1 (configuration not stated) | n | n | n | n | n | n
CCCn1c(SCC(=O)Nc2ccc(Cl)cc2F)nc(O)cc1=O | x | n | n | n | x | n
CN(C)CCCN(C(=O)/C=C/c1cccs1)c1nc2ccc(F)cc2s1 | n | n | n | n | n | n
CCOc1ccccc1NC(=O)C(=O)N/N=C/c1cc(Br)ccc1O | n | n | n | n | 108.4 | n
Nc1nc(N)c2cc(Sc3ccc4ccccc4c3)ccc2n1 | n | n | n | x | 100.5 | n
COCCNC(=S)N(C)C1(c2ccccc2Cl)CCCCC1=O (configuration not stated) | n | n | n | 17 | n | n
CC(Sc1nnc(-c2cccnc2)n1N)C(=O)NCCC1=CCCCC1 (configuration not stated) | x | x | n | n | x | n
O=C(CNS(=O)(=O)c1cccs1)NCc1ccccc1 | n | n | n | n | n | n
SMILES | TPT1 inh | IDE inh | Rpn11 inh | IDE act | Calb FLC | Rin1 Abl inh
O=C(NCC1COc2ccccc2O1)c1ccc(Br)s1 (configuration not stated) | n | n | n | n | n | n
COc1ccc(OCC(O)CN2CCN(c3ccc(Cl)cc3)CC2)cc1 (configuration not stated) | n | n | n | n | n | n
COc1cccc(C(=O)NNC(=O)c2ccc3ccccc3c2O)c1 | n | n | n | n | 102.1 | n
Clc1cccc(N/N=C/c2ccncc2)c1 | n | n | n | n | 92.7 | n
Cn1c(=O)c2c(ncn2CCOc2ccc(F)cc2)n(C)c1=O | n | n | n | n | n | n
Cc1ccc(N/N=C/c2ccncc2)cc1 | n | n | n | n | 99.7 | n
Cc1c(Cl)ccc2c1NC(=O)[C@]21N[C@@H](Cc2ccccc2)[C@H]2C(=O)N(c3ccc(F)cc3)C(=O)[C@H]21 | n | n | n | n | 89 | n
CC(=O)c1cccc(NC(=S)NCCC2=CCCCC2)c1 | n | n | n | n | n | n
O=C1c2ccccc2C(=O)N1/N=C/c1ccc(O)c(O)c1O | x | x | n | n | n | 65.4
CC(C)(C)C(=O)NCCCc1nc2ccccc2n1CCCOc1ccc(Cl)cc1 | n | n | n | n | n | n
CCCCC(CC)C(=O)Oc1ccc(O)c(C(C)(C)C)c1 (configuration not stated) | n | n | n | n | n | 9.2
O=C(CCCCC(=O)NCCCc1ccccc1)NCCCc1ccccc1 | n | n | n | n | n | n
O=C(c1ccco1)N1CCN(Cc2cc(=O)c(OCc3cccc(Cl)c3)co2)CC1 | n | n | n | n | n | n
CCN1CCc2c(sc(NC(=O)Cc3ccccc3)c2C(N)=O)C1 | n | n | n | n | n | n
CCN1CCN(C(C)CCc2ccccc2)CC1 (configuration not stated) | n | n | n | n | n | n
CCN(CC)C(=S)SSC(=S)N(CC)CC | n | n | n | n | 100.3 | n
COc1ccc(CN2CCN(C(=O)CCC(=O)c3ccc(C)s3)CC2)cc1OC | x | n | n | n | x | n
Cc1[nH]c2ccccc2c1/C=C/c1cc[n+](C)cc1 | x | x | x | n | 104 | n
CCCCCCCC(=O)O | x | n | n | n | x | n
C/C(CC(=O)Nc1ccc(N(C)C)cc1)=N\NC(=O)c1ccncc1 | n | n | n | 18.4 | n | n
Cc1ccc(S(=O)(=O)N2CCOCC2)cc1C(=O)NCc1ccccc1CN1CCCC1 | x | n | n | n | x | n
CCc1noc(C)c1C(=O)N1CCN(S(=O)(=O)c2ccccc2C(F)(F)F)CC1 | x | n | n | n | x | n
CC(C)CN1CCC(=O)N([C@H](CO)c2ccccc2)CC1 | n | n | x | 37 | n | x
NC(=O)c1cccc(-c2ccnc3c2CC(C(=O)Nc2ccc(Cl)cc2)O3)c1 (configuration not stated) | x | x | n | x | x | n
Cc1ccc(-c2cn(-c3ccccc3)c3[n+]2CCCS3)cc1 | n | n | n | n | 99.2! | n
C(#Cc1ccccc1)C[N+]1(CC#Cc2ccccc2)CCCCC1 | n | n | n | n | 82 | n
COc1ccc(/C=N/NC(=O)c2ccc(-c3ccccc3)cc2)cc1O | n | n | n | n | 83 | n
O=C(CCC1CCCN(c2ncccn2)C1)N1CCN(c2ccccn2)CC1 (configuration not stated) | n | n | n | n | n | n
NC(=O)c1cccnc1Nc1ccccc1Cl | n | n | n | n | n | n
CC(C)=C1C(=O)NN(c2ccc(F)c(Cl)c2)C1=O | n | n | n | n | 101.3 | n
